# Measurements as given in ChEMBL document CHEMBL1961873, “Compounds: GSK PKIS; Assays: Nanosyn kinase panel” (2012).
# Assays:
# [1] = biological target: T1, Inhibitor of nuclear factor kappa-B kinase subunit epsilon (Homo sapiens) (UniProt Q14164); conditions: at 1 µM;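 further: reported values are averaged percent inhibition figures against human IKKε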
# T1 sequence (whole entry): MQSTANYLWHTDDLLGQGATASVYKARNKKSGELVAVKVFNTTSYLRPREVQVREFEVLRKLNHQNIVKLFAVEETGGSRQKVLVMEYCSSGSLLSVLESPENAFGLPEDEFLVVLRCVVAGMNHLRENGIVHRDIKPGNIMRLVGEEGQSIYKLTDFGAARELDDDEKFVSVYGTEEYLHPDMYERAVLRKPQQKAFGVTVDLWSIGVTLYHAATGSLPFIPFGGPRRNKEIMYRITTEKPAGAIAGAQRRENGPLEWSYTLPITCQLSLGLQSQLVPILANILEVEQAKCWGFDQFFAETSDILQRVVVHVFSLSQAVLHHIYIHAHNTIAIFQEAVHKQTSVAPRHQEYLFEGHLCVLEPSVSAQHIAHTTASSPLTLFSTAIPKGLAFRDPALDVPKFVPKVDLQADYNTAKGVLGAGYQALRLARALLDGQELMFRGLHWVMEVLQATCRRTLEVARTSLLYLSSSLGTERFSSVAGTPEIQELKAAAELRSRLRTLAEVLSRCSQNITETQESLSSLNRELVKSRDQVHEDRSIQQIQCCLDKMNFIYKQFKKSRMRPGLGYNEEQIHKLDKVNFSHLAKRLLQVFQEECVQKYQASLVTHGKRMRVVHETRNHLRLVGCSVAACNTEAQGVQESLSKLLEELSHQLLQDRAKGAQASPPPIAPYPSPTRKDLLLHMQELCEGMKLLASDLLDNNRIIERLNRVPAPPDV
# [2] = biological target: T2, Serine/threonine-protein kinase Nek1 (Homo sapiens) (UniProt Q96PY6); conditions: at 0.1 µM
# T2 sequence (whole entry): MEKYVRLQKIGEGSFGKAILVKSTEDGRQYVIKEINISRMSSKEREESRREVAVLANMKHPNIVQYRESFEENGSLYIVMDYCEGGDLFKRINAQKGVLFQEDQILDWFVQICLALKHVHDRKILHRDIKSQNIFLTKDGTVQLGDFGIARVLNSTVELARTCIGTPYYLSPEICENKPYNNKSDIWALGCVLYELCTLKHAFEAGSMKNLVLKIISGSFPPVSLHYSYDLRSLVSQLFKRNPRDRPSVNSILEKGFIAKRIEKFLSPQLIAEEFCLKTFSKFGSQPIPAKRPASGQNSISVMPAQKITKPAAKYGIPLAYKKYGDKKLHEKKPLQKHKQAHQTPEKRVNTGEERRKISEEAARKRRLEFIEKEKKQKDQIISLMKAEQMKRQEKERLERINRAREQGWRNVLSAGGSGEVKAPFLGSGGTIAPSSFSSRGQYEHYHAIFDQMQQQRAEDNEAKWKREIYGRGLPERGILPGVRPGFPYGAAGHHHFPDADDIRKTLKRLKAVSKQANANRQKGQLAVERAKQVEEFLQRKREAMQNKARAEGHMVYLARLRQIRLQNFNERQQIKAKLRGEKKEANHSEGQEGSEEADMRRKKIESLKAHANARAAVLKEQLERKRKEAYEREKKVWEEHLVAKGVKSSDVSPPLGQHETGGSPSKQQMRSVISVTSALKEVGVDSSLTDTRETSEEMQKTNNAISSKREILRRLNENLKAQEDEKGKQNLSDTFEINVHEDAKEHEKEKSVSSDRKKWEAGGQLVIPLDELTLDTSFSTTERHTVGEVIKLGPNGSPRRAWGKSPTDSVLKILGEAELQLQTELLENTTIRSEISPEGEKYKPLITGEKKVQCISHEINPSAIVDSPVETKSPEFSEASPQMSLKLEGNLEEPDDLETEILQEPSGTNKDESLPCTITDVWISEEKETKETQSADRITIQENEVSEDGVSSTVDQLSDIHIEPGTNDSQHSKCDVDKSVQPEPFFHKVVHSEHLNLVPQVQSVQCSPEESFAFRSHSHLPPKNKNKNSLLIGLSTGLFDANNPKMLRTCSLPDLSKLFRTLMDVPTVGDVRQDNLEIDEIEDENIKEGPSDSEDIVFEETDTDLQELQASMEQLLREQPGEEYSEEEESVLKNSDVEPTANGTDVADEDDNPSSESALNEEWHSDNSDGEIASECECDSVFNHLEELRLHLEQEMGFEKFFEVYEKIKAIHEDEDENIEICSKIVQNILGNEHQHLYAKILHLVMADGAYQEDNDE
# [3] = biological target: T2, Serine/threonine-protein kinase Nek1 (Homo sapiens); conditions: at 1 µM
# [4] = biological target: T3, Serine/threonine-protein kinase Nek2 (Homo sapiens) (UniProt P51955); conditions: at 0.1 µM
# T3 sequence (whole entry): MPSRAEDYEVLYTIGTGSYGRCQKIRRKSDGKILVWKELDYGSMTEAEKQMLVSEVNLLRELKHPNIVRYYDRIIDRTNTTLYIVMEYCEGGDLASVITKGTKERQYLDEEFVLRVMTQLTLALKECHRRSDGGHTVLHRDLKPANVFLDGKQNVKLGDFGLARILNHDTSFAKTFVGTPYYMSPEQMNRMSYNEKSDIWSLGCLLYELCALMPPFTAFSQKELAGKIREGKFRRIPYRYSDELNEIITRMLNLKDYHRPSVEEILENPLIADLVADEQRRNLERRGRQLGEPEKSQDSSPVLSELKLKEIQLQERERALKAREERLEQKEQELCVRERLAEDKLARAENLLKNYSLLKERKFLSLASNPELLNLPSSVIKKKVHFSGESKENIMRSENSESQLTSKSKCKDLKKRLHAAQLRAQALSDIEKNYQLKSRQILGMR
# [5] = biological target: T3, Serine/threonine-protein kinase Nek2 (Homo sapiens); conditions: at 1 µM
# [6] = biological target: Serine/threonine-protein kinase Nek6 (Homo sapiens) (UniProt Q9HC98); conditions: at 0.1 µM
# [7] = biological target: Serine/threonine-protein kinase Nek6 (Homo sapiens) (UniProt Q9HC98); conditions: at 1 µM
# [8] = biological target: Serine/threonine-protein kinase Nek7 (Homo sapiens) (UniProt Q8TDX7); conditions: at 0.1 µM
# [9] = biological target: Serine/threonine-protein kinase Nek7 (Homo sapiens) (UniProt Q8TDX7); conditions: at 1 µM
# [10] = biological target: T4, Serine/threonine-protein kinase Nek9 (Homo sapiens) (UniProt Q8TD19); conditions: at 0.1 µM
# T4 sequence (whole entry): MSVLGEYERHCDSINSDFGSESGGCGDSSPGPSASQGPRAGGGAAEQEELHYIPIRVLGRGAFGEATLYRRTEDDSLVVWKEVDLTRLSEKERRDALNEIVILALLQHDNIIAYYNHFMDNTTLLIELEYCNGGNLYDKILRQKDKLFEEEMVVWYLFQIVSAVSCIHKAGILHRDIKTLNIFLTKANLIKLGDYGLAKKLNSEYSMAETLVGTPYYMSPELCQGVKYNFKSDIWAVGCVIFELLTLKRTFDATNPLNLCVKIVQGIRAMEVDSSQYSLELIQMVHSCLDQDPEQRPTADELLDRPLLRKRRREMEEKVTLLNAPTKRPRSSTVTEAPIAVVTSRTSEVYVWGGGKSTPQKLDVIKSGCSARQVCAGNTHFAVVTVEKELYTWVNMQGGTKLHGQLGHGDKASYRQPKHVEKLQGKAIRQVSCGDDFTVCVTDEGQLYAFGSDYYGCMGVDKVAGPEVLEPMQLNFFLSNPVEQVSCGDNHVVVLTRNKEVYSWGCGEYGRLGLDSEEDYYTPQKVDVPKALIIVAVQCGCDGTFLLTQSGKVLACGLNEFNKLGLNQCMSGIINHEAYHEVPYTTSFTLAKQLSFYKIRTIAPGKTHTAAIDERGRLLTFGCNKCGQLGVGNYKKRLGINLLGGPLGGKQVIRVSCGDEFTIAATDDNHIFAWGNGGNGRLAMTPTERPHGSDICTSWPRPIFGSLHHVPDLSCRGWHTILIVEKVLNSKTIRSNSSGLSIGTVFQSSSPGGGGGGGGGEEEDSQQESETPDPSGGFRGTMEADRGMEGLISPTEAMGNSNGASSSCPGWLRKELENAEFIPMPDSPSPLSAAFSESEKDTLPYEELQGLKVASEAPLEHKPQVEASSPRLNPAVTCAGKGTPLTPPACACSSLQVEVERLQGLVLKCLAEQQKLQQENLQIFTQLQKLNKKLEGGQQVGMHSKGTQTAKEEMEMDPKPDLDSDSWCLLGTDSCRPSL
# [11] = biological target: T4, Serine/threonine-protein kinase Nek9 (Homo sapiens); conditions: at 1 µM
# [12] = biological target: Serine/threonine-protein kinase PLK1 (Homo sapiens) (UniProt P53350); conditions: at 0.1 µM
# [13] = biological target: Serine/threonine-protein kinase PLK1 (Homo sapiens) (UniProt P53350); conditions: at 1 µM
# [14] = biological target: T5, Dual specificity protein kinase TTK (Homo sapiens) (UniProt P33981); conditions: at 0.1 µM
# T5 sequence (whole entry): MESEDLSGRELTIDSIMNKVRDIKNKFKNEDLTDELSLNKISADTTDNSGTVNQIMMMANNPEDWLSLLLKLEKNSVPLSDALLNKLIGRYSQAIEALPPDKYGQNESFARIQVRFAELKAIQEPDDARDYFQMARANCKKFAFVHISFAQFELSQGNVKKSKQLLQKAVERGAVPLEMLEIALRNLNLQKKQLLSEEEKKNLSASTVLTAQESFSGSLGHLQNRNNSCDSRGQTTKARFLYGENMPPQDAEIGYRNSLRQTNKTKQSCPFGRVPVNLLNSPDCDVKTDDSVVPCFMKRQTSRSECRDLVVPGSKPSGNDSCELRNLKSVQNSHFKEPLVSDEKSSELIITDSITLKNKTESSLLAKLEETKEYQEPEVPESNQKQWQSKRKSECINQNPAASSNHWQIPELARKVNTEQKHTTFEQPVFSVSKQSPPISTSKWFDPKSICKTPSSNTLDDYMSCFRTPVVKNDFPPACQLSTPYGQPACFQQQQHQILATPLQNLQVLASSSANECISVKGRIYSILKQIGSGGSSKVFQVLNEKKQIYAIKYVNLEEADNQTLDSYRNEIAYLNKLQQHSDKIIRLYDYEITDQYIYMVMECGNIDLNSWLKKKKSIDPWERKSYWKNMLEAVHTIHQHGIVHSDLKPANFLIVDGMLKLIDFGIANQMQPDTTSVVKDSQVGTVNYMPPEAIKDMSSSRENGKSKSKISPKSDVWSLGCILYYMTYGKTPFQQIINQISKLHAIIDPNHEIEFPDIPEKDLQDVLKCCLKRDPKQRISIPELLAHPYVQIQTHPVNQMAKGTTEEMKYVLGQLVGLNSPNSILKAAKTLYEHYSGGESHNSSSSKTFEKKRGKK
# [15] = test system: T6, Receptor-type tyrosine-protein kinase FLT3 (Homo sapiens), P36888 [D835Y]; conditions: at 1 µM
# T6 sequence (whole entry): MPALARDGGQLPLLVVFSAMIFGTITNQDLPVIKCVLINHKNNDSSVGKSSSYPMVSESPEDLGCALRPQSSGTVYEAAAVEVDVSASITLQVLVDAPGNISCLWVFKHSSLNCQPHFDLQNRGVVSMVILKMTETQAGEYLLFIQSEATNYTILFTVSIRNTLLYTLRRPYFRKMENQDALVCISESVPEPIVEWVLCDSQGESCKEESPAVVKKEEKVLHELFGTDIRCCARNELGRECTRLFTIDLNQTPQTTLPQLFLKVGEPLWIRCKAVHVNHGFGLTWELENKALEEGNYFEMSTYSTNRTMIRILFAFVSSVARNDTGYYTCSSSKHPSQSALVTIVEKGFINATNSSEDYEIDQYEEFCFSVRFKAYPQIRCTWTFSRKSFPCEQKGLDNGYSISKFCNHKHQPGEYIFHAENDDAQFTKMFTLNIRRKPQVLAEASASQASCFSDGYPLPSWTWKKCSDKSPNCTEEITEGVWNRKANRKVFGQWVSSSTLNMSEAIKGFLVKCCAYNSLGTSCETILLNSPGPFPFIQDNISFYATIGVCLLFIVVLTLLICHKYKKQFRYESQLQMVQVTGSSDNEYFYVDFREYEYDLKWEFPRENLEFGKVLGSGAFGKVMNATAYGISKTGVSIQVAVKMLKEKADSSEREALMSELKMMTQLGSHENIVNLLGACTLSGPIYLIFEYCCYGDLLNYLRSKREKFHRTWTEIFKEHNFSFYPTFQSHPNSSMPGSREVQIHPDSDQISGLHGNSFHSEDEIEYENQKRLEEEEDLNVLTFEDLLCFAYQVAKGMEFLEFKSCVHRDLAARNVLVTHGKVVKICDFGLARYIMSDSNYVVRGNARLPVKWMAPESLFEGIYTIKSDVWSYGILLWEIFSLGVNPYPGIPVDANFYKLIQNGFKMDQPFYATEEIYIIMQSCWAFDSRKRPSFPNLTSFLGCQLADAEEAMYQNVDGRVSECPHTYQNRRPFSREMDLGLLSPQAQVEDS
# [16] = biological target: Vascular endothelial growth factor receptor 3 (Homo sapiens) (UniProt P35916); conditions: at 0.1 µM
# [17] = biological target: Vascular endothelial growth factor receptor 3 (Homo sapiens) (UniProt P35916); conditions: at 1 µM
# [18] = biological target: Macrophage colony-stimulating factor 1 receptor (Homo sapiens) (UniProt P07333); conditions: at 0.1 µM
# [19] = biological target: Macrophage colony-stimulating factor 1 receptor (Homo sapiens) (UniProt P07333); conditions: at 1 µM
# [20] = biological target: Tyrosine-protein kinase Fyn (Homo sapiens) (UniProt P06241); conditions: at 0.1 µM
# Chain of Tyrosine-protein kinase Fyn (Homo sapiens) (P06241 2-537 limits assumed): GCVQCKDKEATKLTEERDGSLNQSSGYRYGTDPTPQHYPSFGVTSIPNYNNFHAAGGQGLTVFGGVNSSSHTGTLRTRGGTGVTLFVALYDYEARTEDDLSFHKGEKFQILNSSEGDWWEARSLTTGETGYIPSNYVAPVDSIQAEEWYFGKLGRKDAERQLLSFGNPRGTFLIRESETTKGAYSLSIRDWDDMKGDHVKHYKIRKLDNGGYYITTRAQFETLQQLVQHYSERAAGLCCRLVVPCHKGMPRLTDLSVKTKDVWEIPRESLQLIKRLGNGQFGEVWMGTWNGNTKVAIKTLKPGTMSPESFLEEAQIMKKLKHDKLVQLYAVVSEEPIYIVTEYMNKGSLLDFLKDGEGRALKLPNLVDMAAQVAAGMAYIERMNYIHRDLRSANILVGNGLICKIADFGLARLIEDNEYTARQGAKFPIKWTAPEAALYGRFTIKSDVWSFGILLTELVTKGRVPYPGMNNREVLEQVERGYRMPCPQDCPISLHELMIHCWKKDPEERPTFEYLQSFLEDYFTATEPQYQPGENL
# Chain of Serine/threonine-protein kinase PLK1 (Homo sapiens) (P53350 whole entry): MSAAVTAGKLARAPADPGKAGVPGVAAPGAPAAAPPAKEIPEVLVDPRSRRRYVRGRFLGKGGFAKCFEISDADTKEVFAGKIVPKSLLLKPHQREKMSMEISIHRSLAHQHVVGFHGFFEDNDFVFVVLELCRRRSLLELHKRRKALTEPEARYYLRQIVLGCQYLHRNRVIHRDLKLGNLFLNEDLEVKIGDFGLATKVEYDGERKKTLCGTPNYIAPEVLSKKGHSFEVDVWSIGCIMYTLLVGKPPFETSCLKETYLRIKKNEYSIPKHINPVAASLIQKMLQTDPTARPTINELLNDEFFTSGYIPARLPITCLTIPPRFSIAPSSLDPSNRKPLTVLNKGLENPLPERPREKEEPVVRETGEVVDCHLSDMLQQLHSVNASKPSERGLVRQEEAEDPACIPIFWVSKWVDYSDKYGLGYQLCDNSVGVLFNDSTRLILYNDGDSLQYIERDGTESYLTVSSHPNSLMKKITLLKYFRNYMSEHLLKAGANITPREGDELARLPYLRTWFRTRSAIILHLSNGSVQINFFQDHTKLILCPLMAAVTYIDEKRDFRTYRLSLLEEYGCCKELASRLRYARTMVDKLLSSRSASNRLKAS
# Chain of Serine/threonine-protein kinase Nek7 (Homo sapiens) (Q8TDX7 whole entry, looked up): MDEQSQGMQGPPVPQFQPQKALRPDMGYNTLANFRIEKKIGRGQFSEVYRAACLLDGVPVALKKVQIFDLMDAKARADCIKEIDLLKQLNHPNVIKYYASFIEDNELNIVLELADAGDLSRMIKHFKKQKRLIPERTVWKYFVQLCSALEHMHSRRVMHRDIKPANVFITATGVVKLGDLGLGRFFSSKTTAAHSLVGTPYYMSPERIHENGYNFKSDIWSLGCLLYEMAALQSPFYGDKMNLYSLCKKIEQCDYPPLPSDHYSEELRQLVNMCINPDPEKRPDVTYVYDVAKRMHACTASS
# Chain of Vascular endothelial growth factor receptor 3 (Homo sapiens) (P35916 whole entry): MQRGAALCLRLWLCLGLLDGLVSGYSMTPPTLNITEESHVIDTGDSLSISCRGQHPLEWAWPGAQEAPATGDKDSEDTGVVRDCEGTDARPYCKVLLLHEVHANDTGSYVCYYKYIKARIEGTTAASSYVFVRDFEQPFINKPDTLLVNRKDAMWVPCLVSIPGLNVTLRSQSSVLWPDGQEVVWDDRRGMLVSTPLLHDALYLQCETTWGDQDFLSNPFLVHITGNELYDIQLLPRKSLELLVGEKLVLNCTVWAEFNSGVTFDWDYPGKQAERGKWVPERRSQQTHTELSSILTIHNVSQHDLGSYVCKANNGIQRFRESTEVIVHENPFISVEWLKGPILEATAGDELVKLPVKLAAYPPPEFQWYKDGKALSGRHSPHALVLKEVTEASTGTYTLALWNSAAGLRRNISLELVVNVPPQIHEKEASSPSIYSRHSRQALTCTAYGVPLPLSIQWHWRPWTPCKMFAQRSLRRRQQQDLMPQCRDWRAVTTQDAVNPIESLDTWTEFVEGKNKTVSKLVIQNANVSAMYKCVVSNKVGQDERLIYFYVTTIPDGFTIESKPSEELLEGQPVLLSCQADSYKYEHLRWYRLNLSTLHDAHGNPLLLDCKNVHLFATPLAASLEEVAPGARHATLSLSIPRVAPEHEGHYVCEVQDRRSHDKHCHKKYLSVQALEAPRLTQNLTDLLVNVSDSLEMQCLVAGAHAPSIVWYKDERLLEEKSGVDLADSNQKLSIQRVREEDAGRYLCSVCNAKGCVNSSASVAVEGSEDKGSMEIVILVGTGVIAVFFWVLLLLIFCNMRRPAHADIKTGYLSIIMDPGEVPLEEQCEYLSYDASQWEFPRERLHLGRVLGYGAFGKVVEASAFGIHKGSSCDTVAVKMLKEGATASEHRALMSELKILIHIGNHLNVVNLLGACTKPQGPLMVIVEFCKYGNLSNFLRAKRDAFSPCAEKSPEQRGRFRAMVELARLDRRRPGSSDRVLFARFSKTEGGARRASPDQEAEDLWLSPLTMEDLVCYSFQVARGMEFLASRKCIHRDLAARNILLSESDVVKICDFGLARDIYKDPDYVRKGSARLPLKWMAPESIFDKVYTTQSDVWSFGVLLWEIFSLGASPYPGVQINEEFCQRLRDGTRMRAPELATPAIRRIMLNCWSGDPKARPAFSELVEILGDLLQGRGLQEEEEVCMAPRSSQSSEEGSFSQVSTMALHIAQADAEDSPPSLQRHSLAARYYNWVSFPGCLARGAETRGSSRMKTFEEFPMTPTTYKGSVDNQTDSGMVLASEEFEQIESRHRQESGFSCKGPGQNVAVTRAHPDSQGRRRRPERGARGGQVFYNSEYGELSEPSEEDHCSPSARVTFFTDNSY
# Chain of Macrophage colony-stimulating factor 1 receptor (Homo sapiens) (P07333 whole entry): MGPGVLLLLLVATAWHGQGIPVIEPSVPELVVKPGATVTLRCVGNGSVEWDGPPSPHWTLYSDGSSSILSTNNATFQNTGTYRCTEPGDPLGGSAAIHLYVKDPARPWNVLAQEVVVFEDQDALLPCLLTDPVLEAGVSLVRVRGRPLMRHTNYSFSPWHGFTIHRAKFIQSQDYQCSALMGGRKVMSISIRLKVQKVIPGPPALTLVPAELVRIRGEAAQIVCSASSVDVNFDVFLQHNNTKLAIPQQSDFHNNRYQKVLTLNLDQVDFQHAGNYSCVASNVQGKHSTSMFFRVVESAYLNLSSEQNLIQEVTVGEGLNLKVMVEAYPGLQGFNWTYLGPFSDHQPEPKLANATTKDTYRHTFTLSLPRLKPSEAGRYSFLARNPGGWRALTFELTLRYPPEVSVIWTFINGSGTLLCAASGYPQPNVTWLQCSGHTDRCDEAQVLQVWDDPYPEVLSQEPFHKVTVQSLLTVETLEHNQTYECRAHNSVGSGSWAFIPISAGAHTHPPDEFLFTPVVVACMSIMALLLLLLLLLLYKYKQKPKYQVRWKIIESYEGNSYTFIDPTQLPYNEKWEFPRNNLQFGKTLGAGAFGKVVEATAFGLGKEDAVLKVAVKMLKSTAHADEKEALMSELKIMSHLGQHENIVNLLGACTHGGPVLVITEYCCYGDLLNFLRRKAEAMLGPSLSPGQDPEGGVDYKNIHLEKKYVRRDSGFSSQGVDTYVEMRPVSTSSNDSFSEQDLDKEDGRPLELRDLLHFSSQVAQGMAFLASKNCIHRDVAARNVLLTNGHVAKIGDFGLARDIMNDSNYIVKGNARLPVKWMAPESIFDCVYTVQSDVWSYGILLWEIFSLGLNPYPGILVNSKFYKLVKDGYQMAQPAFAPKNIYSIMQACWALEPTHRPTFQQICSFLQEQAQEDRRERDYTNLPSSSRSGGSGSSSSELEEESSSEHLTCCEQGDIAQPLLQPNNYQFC
# Chain of Serine/threonine-protein kinase Nek6 (Homo sapiens) (Q9HC98 whole entry): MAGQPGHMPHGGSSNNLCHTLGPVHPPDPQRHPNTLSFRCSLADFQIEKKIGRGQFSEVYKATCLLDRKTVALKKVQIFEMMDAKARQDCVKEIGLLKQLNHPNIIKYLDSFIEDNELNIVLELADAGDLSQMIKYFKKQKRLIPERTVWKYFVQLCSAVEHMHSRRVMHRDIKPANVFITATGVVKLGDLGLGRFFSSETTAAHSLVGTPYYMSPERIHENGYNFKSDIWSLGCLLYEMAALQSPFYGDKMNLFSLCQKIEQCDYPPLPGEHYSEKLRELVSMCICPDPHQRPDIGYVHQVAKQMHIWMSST
SMILES,inhibition [1],inhibition [2],inhibition [3],inhibition [4],inhibition [5],inhibition [6],inhibition [7],inhibition [8],inhibition [9],inhibition [10],inhibition [11],inhibition [12],inhibition [13],inhibition [14],inhibition [15],inhibition [16],inhibition [17],inhibition [18],inhibition [19],inhibition [20]
CN(c1ccc(NC(=O)Nc2ccc(OC(F)(F)F)cc2)cc1)c1ccnc(Nc2cccc(S(N)(=O)=O)c2)n1,7.75%,0.8%,2.63%,2.68%,3.03%,1.81%,0.14%,1.37%,-1.48%,2.65%,17.1%,2.14%,-0.02%,4.18%,43.2%,37.5%,90.1%,42.6%,86.1%,8.93%
Cc1ccc2c(c1)/C(=N/Nc1ccc(S(N)(=O)=O)cc1)C(=O)N2,-2.89%,-0.29%,1.65%,0.94%,0.07%,-2.33%,-1.82%,2.58%,2.3%,2%,4.02%,0.67%,1.12%,7.53%,10.8%,2.09%,14.6%,2.64%,16.7%,1.22%
Cc1ccc(Nc2ccnc(Nc3cccc(C(N)=O)c3)n2)cc1O,19.4%,2.35%,3.58%,4%,2.98%,4.22%,2.69%,4.63%,4.4%,6.86%,10.2%,3.22%,6.17%,5.91%,86.1%,64%,95%,12.7%,49.9%,77.2%
COc1ccc(-c2nn3ncccc3c2-c2ccnc(Nc3cccc(C(F)(F)F)c3)n2)cc1,4.37%,1.37%,0.9%,4.06%,1.46%,-1.61%,1.08%,1.12%,2.05%,6.48%,3.9%,1.94%,0.44%,5.91%,-4.73%,1.62%,10.2%,2.47%,19.4%,1.38%
